Only a selection was taken, and the strongest signals are over-represented in it overall.
Experiments:
Assay in all cases: glycan array binding signal (z-score within array); higher = stronger binding
[1] = tested on: Neu5Ac(a2-6)Gal(b1-4)GlcNAc(b1-3)Gal(b1-4)GlcNAc; conditions: glycan notation: IUPAC condensed, linker removed
Procedure, shortened: (§1)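 Glycan array data came from 3228 arrays in the Consortium for Functional Glycomics database, and only arrays with an available protein sequence were kept. Glycan names were put into IUPAC-condensed notation, and columns mapping to the same glycan were averaged. The binding signal is a within-array Z-score, averaged across arrays of one protein sequence run at different concentrations or buffers and across linkers. A negative Z-score can be read as non-binding.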

Neu5Ac(a2-6)Gal = conditions: glycan notation: IUPAC condensed, linker removed
Procedure, shortened: as §1

[2] = tested on: Neu5Ac(a2-6)Gal(b1-4)GlcNAc(b1-6)[Gal(b1-3)]GalNAc; conditions: glycan notation: IUPAC condensed, linker removed
Procedure, shortened: as §1

[3] = tested on: Neu5Ac(a2-6)Gal(b1-4)GlcNAc6S; conditions: glycan notation: IUPAC condensed, linker removed
Procedure, shortened: as §1

[4] = tested on: Neu5Ac(a2-8)Neu5Ac(a2-3)[GalNAc(b1-4)]Gal(b1-4)Glc; conditions: glycan notation: IUPAC condensed, linker removed
Procedure, shortened: as §1

[5] = tested on: Neu5Ac(a2-6)Gal(b1-4)GlcNAc(b1-2)[Neu5Ac(a2-6)Gal(b1-4)GlcNAc(b1-4)]Man(a1-3)[GlcNAc(b1-4)][Neu5Ac(a2-6)Gal(b1-4)GlcNAc(b1-4)Man(a1-6)]Man(b1-4)GlcNAc(b1-4)GlcNAc; conditions: glycan notation: IUPAC condensed, linker removed
Procedure, shortened: as §1

[6] = tested on: Neu5Ac(a2-6)Gal(b1-4)GlcNAc(b1-3)Gal(b1-4)GlcNAc(b1-3)Gal(b1-4)GlcNAc(b1-2)Man(a1-3)[Neu5Ac(a2-6)Gal(b1-4)GlcNAc(b1-3)Gal(b1-4)GlcNAc(b1-3)Gal(b1-4)GlcNAc(b1-2)Man(a1-6)]GalNAc; conditions: glycan notation: IUPAC condensed, linker removed
Procedure, shortened: as §1

[7] = tested on: Neu5Ac(a2-6)Gal(b1-4)GlcNAc(b1-3)Gal(b1-4)GlcNAc(b1-3)[Neu5Ac(a2-6)Gal(b1-4)GlcNAc(b1-3)Gal(b1-4)GlcNAc(b1-6)]GalNAc; conditions: glycan notation: IUPAC condensed, linker removed
Procedure, shortened: as §1

[8] = tested on: Neu5Ac(a2-6)GalNAc(b1-4)GlcNAc6S; conditions: glycan notation: IUPAC condensed, linker removed
Procedure, shortened: as §1

[9] = tested on: Neu5Ac(a2-6)Gal(b1-4)GlcNAc; conditions: glycan notation: IUPAC condensed, linker removed
Procedure, shortened: as §1

[10] = tested on: Neu5Ac(a2-8)Neu5Ac(a2-3)Gal(b1-4)Glc; conditions: glycan notation: IUPAC condensed, linker removed
Procedure, shortened: as §1

[11] = tested on: Neu5Ac(a2-8)Neu5Ac(a2-8)Neu5Ac(a2-3)[GalNAc(b1-4)]Gal(b1-4)Glc; conditions: glycan notation: IUPAC condensed, linker removed
Procedure, shortened: as §1

[12] = tested on: Neu5Ac(a2-8)Neu5Ac(a2-8)Neu5Ac(a2-3)Gal(b1-4)Glc; conditions: glycan notation: IUPAC condensed, linker removed
Procedure, shortened: as §1

[13] = tested on: Neu5Ac(a2-6)Gal(b1-4)GlcNAc(b1-3)Gal(b1-4)[Fuc(a1-3)]GlcNAc(b1-3)Gal(b1-4)[Fuc(a1-3)]GlcNAc; conditions: glycan notation: IUPAC condensed, linker removed
Procedure, shortened: as §1

[14] = tested on: Neu5Ac(a2-8)Neu5Ac(a2-3)Gal(b1-3)GalNAc(b1-4)[Neu5Ac(a2-3)]Gal(b1-4)Glc; conditions: glycan notation: IUPAC condensed, linker removed; mutation: R125K
Procedure, shortened: as §1

[15] = tested on: Neu5Ac(a2-8)Neu5Ac(a2-3)Gal(b1-4)GlcNAc; conditions: glycan notation: IUPAC condensed, linker removed; mutation: R125K
Procedure, shortened: as §1

Neu5Ac(a2-6)Gal(b1-4)Glc = conditions: glycan notation: IUPAC condensed, linker removed
Procedure, shortened: as §1

[16] = tested on: Neu5Ac(a2-6)GlcNAc(b1-4)GlcNAc; conditions: glycan notation: IUPAC condensed, linker removed
Procedure, shortened: as §1

[17] = tested on: Neu5Ac(a2-6)Gal(b1-4)GlcNAc(b1-3)Gal(b1-3)GlcNAc; conditions: glycan notation: IUPAC condensed, linker removed
Procedure, shortened: as §1

Neu5Ac(a2-6)GalNAc = conditions: glycan notation: IUPAC condensed, linker removed
Procedure, shortened: as §1

PILRb (Mus musculus), Q2YSF2, sequence (Q2YSF2 entry or part of it): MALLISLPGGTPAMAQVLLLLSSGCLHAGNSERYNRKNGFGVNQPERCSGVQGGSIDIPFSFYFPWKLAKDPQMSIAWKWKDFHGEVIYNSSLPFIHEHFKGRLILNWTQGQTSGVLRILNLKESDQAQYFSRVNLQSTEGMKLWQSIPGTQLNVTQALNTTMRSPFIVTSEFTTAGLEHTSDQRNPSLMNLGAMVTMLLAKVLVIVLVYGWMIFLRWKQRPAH
Neurocan (Homo sapiens), O14594, sequence (O14594 other isoform, or with tags, fused parts or gaps): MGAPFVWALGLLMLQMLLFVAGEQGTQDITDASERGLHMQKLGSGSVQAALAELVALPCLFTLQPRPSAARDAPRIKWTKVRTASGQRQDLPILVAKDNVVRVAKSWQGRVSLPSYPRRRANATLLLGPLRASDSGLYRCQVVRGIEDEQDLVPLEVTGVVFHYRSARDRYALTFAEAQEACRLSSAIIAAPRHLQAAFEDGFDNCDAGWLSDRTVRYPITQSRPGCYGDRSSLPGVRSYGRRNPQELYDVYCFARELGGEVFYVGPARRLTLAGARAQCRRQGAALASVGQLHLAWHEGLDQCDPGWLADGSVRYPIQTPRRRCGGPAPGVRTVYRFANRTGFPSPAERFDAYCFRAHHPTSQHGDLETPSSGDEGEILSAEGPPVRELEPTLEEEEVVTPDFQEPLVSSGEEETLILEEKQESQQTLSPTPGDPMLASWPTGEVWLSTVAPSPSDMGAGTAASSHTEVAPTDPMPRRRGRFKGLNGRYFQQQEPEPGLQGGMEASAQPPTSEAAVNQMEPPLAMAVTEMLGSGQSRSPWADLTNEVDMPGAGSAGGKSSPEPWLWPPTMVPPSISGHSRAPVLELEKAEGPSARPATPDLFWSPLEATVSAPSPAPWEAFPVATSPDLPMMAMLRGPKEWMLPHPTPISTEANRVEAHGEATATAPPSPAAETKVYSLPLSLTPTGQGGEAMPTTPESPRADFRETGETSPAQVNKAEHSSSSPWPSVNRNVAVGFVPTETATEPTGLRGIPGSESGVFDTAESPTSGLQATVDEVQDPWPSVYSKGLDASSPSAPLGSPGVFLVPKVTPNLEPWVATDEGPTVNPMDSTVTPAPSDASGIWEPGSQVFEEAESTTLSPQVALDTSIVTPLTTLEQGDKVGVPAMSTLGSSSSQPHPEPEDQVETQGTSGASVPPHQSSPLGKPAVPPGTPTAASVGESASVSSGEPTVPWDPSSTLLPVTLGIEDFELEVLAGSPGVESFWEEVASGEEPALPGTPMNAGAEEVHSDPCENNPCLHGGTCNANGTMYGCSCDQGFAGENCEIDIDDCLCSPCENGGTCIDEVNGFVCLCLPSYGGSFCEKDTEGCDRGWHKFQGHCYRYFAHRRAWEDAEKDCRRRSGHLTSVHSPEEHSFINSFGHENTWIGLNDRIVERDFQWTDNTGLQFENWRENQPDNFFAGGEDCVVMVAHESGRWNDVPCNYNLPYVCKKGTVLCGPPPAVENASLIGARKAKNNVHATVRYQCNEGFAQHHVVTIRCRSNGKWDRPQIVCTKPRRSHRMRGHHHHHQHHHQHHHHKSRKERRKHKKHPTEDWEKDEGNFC
Avaren (Actinomycete K97), sequence (chain, as listed by the source): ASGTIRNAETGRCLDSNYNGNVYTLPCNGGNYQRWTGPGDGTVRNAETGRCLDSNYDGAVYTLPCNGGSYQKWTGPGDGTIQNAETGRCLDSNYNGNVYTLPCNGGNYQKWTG
CHI3L1 (Homo sapiens), P36222, sequence (P36222 whole entry): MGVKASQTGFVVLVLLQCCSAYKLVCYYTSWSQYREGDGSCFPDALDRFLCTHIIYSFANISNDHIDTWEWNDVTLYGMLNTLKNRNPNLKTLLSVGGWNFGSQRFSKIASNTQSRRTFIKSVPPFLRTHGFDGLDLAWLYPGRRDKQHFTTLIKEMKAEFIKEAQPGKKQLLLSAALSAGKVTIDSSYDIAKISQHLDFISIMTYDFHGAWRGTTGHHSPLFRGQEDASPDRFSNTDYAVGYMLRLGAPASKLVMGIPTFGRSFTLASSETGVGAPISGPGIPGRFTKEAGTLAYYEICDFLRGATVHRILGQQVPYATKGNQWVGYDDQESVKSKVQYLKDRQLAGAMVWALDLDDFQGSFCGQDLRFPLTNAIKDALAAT
Regenerating Gene IV (Homo sapiens), Q9BYZ8, sequence (Q9BYZ8 whole entry, looked up): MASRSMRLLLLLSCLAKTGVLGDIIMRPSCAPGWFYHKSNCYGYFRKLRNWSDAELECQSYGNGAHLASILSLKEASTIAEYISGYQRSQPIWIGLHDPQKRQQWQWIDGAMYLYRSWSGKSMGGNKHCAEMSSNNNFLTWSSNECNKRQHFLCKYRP
PILRa (Mus musculus), Q2YSF3, sequence (Q2YSF3 entry or part of it): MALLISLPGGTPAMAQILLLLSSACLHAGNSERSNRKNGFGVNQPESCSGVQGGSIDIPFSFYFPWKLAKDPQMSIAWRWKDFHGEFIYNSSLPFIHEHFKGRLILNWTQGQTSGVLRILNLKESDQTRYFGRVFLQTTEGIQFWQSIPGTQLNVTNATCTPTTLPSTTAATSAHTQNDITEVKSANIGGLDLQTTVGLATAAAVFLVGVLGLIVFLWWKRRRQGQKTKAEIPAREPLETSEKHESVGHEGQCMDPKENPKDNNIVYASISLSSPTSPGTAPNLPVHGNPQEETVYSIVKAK
C3b (Homo sapiens), P01024, sequence (P01024 23-667): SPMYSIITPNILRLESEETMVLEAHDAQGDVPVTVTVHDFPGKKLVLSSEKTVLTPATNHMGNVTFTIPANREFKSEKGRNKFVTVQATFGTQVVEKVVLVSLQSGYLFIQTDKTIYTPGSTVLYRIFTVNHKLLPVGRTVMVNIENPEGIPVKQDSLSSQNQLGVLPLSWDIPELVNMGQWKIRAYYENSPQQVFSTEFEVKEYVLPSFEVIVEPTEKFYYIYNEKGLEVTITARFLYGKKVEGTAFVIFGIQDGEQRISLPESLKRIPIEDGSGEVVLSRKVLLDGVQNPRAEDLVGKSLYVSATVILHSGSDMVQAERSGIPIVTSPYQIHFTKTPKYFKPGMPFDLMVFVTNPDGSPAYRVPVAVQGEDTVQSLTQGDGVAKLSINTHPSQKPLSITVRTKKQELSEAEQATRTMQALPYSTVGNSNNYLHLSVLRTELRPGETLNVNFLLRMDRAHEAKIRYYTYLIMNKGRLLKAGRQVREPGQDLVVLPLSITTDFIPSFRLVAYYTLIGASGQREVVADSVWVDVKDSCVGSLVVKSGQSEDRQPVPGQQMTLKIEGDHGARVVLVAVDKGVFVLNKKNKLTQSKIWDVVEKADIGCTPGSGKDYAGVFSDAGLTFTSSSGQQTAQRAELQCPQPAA
SRLC (Mus musculus), Q8VIF6, sequence (Q8VIF6 other isoform, or with tags, fused parts or gaps): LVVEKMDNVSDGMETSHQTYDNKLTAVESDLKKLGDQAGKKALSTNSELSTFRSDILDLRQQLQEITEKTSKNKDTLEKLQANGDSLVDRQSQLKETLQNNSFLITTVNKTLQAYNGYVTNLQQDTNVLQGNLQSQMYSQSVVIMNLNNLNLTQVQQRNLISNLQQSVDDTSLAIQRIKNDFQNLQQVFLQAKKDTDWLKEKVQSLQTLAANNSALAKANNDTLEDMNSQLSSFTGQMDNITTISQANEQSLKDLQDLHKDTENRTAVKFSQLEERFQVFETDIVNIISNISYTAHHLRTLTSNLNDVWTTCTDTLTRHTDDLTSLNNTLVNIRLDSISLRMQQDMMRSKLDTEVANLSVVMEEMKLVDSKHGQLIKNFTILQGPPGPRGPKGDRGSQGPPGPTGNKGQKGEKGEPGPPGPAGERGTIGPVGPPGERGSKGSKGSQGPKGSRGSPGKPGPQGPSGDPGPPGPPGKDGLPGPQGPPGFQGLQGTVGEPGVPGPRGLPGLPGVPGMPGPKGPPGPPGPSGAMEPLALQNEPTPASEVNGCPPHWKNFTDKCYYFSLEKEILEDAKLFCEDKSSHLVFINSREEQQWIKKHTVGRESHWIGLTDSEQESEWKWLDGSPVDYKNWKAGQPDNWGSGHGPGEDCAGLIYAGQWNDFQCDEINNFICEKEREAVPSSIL
Aggrecan (Rattus norvegicus), NP_071526, sequence (chain, as listed by the source): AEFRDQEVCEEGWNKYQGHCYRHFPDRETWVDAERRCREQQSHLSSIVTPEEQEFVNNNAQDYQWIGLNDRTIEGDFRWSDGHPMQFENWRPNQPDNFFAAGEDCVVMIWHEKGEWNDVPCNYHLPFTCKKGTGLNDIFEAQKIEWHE

For HARE (Homo sapiens), Q8WWQ8, the “glycan array binding signal (z-score)” value [1] was -0.057 and the “glycan array binding signal (z-score)” value (Neu5Ac(a2-6)Gal) was -0.26.

With Avaren (Actinomycete K97) the “glycan array binding signal (z-score)” value [2] was -0.134, the “glycan array binding signal (z-score)” value [3] was -0.14 and the “glycan array binding signal (z-score)” value [4] was -0.117.

In the case of MpAFP RI GFP (Marinomonas primoryensis), the “glycan array binding signal (z-score)” value [5] is reported as 0.092, the “glycan array binding signal (z-score)” value [6] is reported as 3.43 and the “glycan array binding signal (z-score)” value [7] is reported as 1.36. For the same substance, the “glycan array binding signal (z-score)” value [8] was -0.16.

“Regenerating Gene IV (Homo sapiens), Q9BYZ8” was tested, and the “glycan array binding signal (z-score)” value [9] was -0.335, the “glycan array binding signal (z-score)” value (Neu5Ac(a2-6)Gal) was 0.693 and the “glycan array binding signal (z-score)” value [10] was 0.532. For the same substance, the “glycan array binding signal (z-score)” value [11] was -0.332.

PILRa (Mus musculus), Q2YSF3 was tested, and the “glycan array binding signal (z-score)” value [3] was 1.51 and the “glycan array binding signal (z-score)” value (Neu5Ac(a2-6)Gal) was 2.04.

With CHI3L1 (Homo sapiens), P36222 the “glycan array binding signal (z-score)” value [1] was -0.105, the “glycan array binding signal (z-score)” value [3] was -0.139 and the “glycan array binding signal (z-score)” value [8] was -0.113. The “glycan array binding signal (z-score)” value [12] was -0.11.

With SRLC (Mus musculus), Q8VIF6 the “glycan array binding signal (z-score)” value [10] was -0.188.

For Siglec-8 (Homo sapiens), Q9NYZ4, the “glycan array binding signal (z-score)” value [13] was 0.008, the “glycan array binding signal (z-score)” value ([9]; mutation: R125K) was -0.306 and the “glycan array binding signal (z-score)” value [14] was -0.164. For the same substance, the “glycan array binding signal (z-score)” value [15] was -0.473.

Aggrecan (Rattus norvegicus), NP_071526 was tested, and the “glycan array binding signal (z-score)” value [1] was -0.113.

In the case of C3b (Homo sapiens), P01024, the “glycan array binding signal (z-score)” value [3] is reported as 0.107 and the “glycan array binding signal (z-score)” value (Neu5Ac(a2-6)Gal(b1-4)Glc) is reported as -0.687.

In the case of PILRb (Mus musculus), Q2YSF2, the “glycan array binding signal (z-score)” value [9] is reported as -0.349, the “glycan array binding signal (z-score)” value [16] is reported as -0.085 and the “glycan array binding signal (z-score)” value [12] is reported as -0.167.

In the case of Neurocan (Homo sapiens), O14594, the “glycan array binding signal (z-score)” value [17] is reported as 0.267, the “glycan array binding signal (z-score)” value [13] is reported as -1.44 and the “glycan array binding signal (z-score)” value (Neu5Ac(a2-6)GalNAc) is reported as 0.364.
